Test results taken from PubChem BioAssay AID686979 (National Center for Advancing Translational Sciences (NCATS), 2013).
About 50,000 (12%) of roughly 420,000 compounds were called active. Another 26% or so got no clear call; they are omitted. Only a selection was taken, and actives are over-represented in it overall. Values without a mark were called inactive. Calls come from the whole dose curve; as a rule, active = well fitted inhibition curve with a large enough effect; inconclusive = small, poorly fitted or top-dose-only effect; inactive = flat fitted curve, though single readings scatter.

Test: qHTS for Inhibitors of human tyrosyl-DNA phosphodiesterase 1 (TDP1): qHTS in cells in presence of CPT; note: nearly all actives have a fitted effect of over 55% in size
Settings: chicken DT40 Tdp1-/-;hTDP1 cells + 20 nM CPT, ATP luminescence, 48 h; series mostly up to 46.2 µM; activity change, negative = growth inhibition: at the top concentration
In short: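 Chicken DT40 Tdp1-/- cells complemented with human TDP1, 400 cells/well, exposed to compounds plus 20 nM camptothecin for at least 48 h at 37 C; viability read as ATP content by CellTiter-Glo luminescence.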
% is set by controls: 0 for no effect and ±100 for the full control effect; potency is the fitted concentration of half-maximal effect.

SMILES | activity change, negative = growth inhibition | Potency
Cc1noc(C)c1S(=O)(=O)N(CC(=O)Nc1ccc2c(c1)OCCO2)c1ccc(C(C)C)cc1 |  | 20.6 µM (active)
Cc1ccc(NC(=O)CCCNC(=O)c2ccc(Cl)cc2)cc1S(=O)(=O)N1CCOCC1 | -28.1% | 
Cc1cccc(N2CCN(C(=O)/C=C/c3ccco3)CC2)c1C |  | 16.4 µM (active)
CCOP(=O)(OCC)C(Nc1ccc([N+](=O)[O-])cc1)c1ccc(Cl)cc1 (centres undefined) | -22% | 
Cc1ccc(S(=O)(=O)NN=C2CC(C)(C)CC(=O)C2(C)C)cc1 | 13.2% | 
NS(=O)(=O)c1ccc2nc(NC(=O)COc3ccccc3)sc2c1 | -3.67% | 
Oc1cccc(/C=N/Nc2ccc(Cl)nn2)c1O |  | 0.092 µM (active)
COc1cc(OC)cc(-c2nnc(N(C)C(=O)c3ccncc3)s2)c1 | -16.9% | 
Cc1csc(NC(=O)c2ccc(-c3ccc(Cl)cc3Cl)o2)n1 |  | 9.2 µM (active)
COC(=O)c1ccc(Cc2ccccc2)o1 | 3.76% | 
CCn1c2ccccc2c2cc(NC(=O)COC(=O)c3cc(S(=O)(=O)N4CCCCC4)ccc3Cl)ccc21 | -5.5% | 
Cc1cnc(-n2ncc(C(=O)N3CCN(C(C)C)CC3)c2-c2ccco2)nc1-c1ccc(F)cc1 | -0.952% | 
CN(C)C(CNC(=O)c1ccc(OCc2cn3ccccc3n2)cc1)c1ccco1 (centres undefined) | 4.85% | 
O=C1CCN(CCCc2ccccc2)CCN1CCO | 3.81% | 
COc1ccc(C)cc1-n1nnnc1SCc1nc2ccccc2c(=O)[nH]1 |  | 13 µM (active)
COc1ccc(CCNC(=O)CSc2nc3[nH]ncc3c(=O)n2-c2cccc(C(F)(F)F)c2)cc1OC | 4.43% | 
COc1ccccc1N1CCN(CCCNC(=O)c2cnn(-c3ccccc3Cl)c2C2CCN(C(=O)OC(C)(C)C)CC2)CC1 |  | 8.2 µM (active)
c1ccc2sc(NN=C3CCCC3)nc2c1 | -10.2% | 
CCC1NC(=O)c2cccnc2-n2c1nc1ccc(C)cc1c2=O (centres undefined) | -4.75% | 
CC(C)(C)c1ccc(C(=O)N2CCC(C(=O)N3CCCCC3)CC2)cc1 | -27.5% | 
O=C(CCSc1ccccc1)N1CCN(c2ccccc2F)CC1 | -4.21% | 
CC(C)Cn1c(SCC(=O)Nc2ccc(Cl)cc2F)nc(O)cc1=O | 26.8% | 
COc1ccc2c(CC(=O)OCC(=O)NC(N)=O)coc2c1 | -2.76% | 
Cc1cccc(N2CCN(C(c3ccc(N(C)C)cc3)c3nnnn3C(C)(C)C)CC2)c1C (centres undefined) | -11.5% | 
Cc1ccc(CNC(=O)CCc2c(C)nc3nc(CNC(=O)OC(C)(C)C)nn3c2C)cc1 | -8.79% | 
COc1ccc(CCNS(=O)(=O)c2ccc(Cl)s2)cc1OC | -20.2% | 

SMILES | activity change, negative = growth inhibition | Potency
COc1cc(NC(=O)c2cccs2)ccc1NC(=O)c1ccccc1Cl | -14.7% | 
O=C(NCC(=O)N1CCCCCCC1)c1ccccc1Cl | -3.35% | 
COc1cc(NS(=O)(=O)c2ccc(NC(C)=O)cc2)cc(OC)c1 |  | 14.6 µM (active)
CC(=O)c1ccc(NC(=O)C(C)NCc2ccc(Cl)cc2)cc1 (centres undefined) | -18.7% | 
COc1ccc(/C=N/NC(=O)c2ccc(Cl)cc2)cc1COC(C)=O | -3.77% | 
COc1ccc2ncc3c(-c4ccc(C)c(C)c4)nn(CC(=O)NC4CCCC4)c3c2c1 |  | 5.17 µM (active)
COc1ccc(S(=O)(=O)NC(=O)C2(C)CCN2C(=O)COc2ccc(Cl)cc2)cc1 (centres undefined) | 1.46% | 
COc1cc(-n2c(C)nc3cc(C(=O)NCc4ccco4)ccc32)cc(OC)c1OC | -3.22% | 
O=C(CN1CCCCCC1)Nc1ccc(Cl)cc1F | -10.8% | 
Cc1cc([N+](=O)[O-])nn1Cc1ccc(F)cc1 | 0.664% | 
O=C(CCC1CCCC1)N=C1SC2CS(=O)(=O)CC2N1Cc1ccccc1 (centres undefined) | -18.1% | 
COc1ccccc1-c1ccnc(-n2ncc(C(=O)NCCCN3CCOCC3)c2C)n1 | 7.6% [at 9.04 µM] | 
O=C(CN1C(=O)NC2(CCCC2)C1=O)Nc1ccc(F)c(F)c1F | 1.12% | 
Cc1ccc(S(=O)(=O)N2CCc3cc(C(=O)Nc4ccc(Cl)cc4C)ccc32)cc1 | -7.99% | 
COc1ccc(C(=O)NCC(=O)N/N=C/c2ccc([N+](=O)[O-])o2)cc1OC |  | 2.31 µM (active)
CCN(c1ccccc1)S(=O)(=O)c1ccc(OCC(=O)N2CCCC2)cc1 | -7.32% | 
COc1ccc(OC)c(Nc2nc(-c3ccc(O)c(O)c3)cs2)c1 |  | 0.82 µM (active)
CS(=O)(=O)c1ccc(C(=O)NNC(=O)c2cccs2)cc1 | -1.13% | 
CCN(CC)S(=O)(=O)c1ccc(Cl)c(C(=O)NCCN2CCOCC2)c1 | 10.4% | 
Cc1ccc(S(=O)(=O)N(CCc2ccccc2)c2ccc3c(c2)C2CC3CCN2C(=O)OCc2ccccc2)cc1 (centres undefined) |  | 20.6 µM (active)
Cc1ncc2c(c1CNS(=O)(=O)N(C)C)CCN(C(=O)c1ccccc1F)C2 | 12.2% [at 9.04 µM] | 
C/C(Cn1nnc2ccccc21)=N\OC(=O)c1cc(F)c(F)cc1Cl | -1.19% | 
CCc1ccc(C(=O)C(C)OC(=O)CN2C(=O)NC3(CCCC3)C2=O)cc1 (centres undefined) | -24.3% | 
CCOC(=O)c1ccccc1NC(=O)c1nn(-c2ccc(OC)c(Cl)c2)c(=O)c2c1c1ccccc1n2C | 13.7% | 
CC(Oc1ccc(F)cc1)C(=O)N1CCN(c2ncccn2)CC1 (centres undefined) |  | inactive
Cc1cc(N)n(-c2ccc(S(=O)(=O)N3CCCC3)cc2[N+](=O)[O-])n1 | -7.74% | 

SMILES | activity change, negative = growth inhibition | Potency
Cc1ccc(Cn2c(=O)n(CCCC(=O)NCc3ccccc3Cl)c(=O)c3ccccc32)cc1 | -13.5% | 
O=C(CSc1nc(=O)n(Cc2cccnc2)c2c1CCC2)Nc1ccc(F)cc1F | -2.59% | 
O=C(CSc1n[nH]c(-c2ccccc2)n1)N1CCCCC1 | -17% | 
COc1ccc(OC)c(NC(=O)C2CCCN2S(=O)(=O)c2ccc3c(c2)CC(C)N3C(C)=O)c1 (centres undefined) |  | 20.6 µM (active)
Cc1ccc(CN(Cc2cccnc2)C(=S)Nc2cc(Cl)ccc2C)cc1 |  | 13 µM (active)
COc1ccccc1-n1c(CNC(=O)c2ccccc2)nnc1SCC(=O)Nc1nnc(C)s1 | -16.9% | 
O=S1(=O)CCN(C2CCCCCCCCCCC2)CC1 |  | 20.6 µM (active)
CC1CCCN(C(=O)CN2C(=O)c3ccccc3S2(=O)=O)C1 (centres undefined) | -12.1% | 
CC(C)CN1CCC1(C)C(=O)Nc1ccc(OC(F)F)cc1 (centres undefined) | 0.933% | 
CCc1ccccc1NC(=O)c1ccc2c(c1)CCN2S(C)(=O)=O | 9.03% | 
O=C(Nc1c(-c2ccc(F)cc2)nc2ccccn12)c1cccc(F)c1 |  | 20.6 µM (active)
CC1COc2ccccc2N1C(=O)c1cccnc1Cl (centres undefined) | -2.09% | 
CC(C)(c1ccccc1)c1ccc(OCCN)cc1 |  | 18.4 µM (active)
CCNC(=O)C1(C)CCN(C(=O)c2ccccc2)C1 (centres undefined) | -20.3% | 
COc1ccc(-c2onc(C)c2C)cc1S(=O)(=O)NCC1CCN(Cc2cccc(F)c2)CC1 |  | 20.6 µM (active)
O=C(Cn1c[n+](CC(=O)c2ccc([N+](=O)[O-])cc2)cn1)c1ccc([N+](=O)[O-])cc1 |  | 16.4 µM (active)
Nc1ncnc2c1ncn2[C@@H]1O[C@H](C(=O)N2CCCN(Cc3ccccc3F)CC2)[C@@H](O)[C@H]1O | -1.31% | 
CC(=O)Nc1ccc(C(=O)Nc2cc(S(=O)(=O)N3CCOCC3)ccc2N2CCOCC2)cc1 | -9.04% | 
CCc1nn(CCCC(=O)Nc2ccc(C)cc2C)c(=O)c2cc3occc3n12 | -16.1% | 
CCCn1c(=N)n(CC(O)COc2ccccc2OC)c2ccccc21 (centres undefined) |  | 11.6 µM (active)
COc1ccc(-c2nc(SCC(=O)N3CCOCC3)n[nH]2)cc1 | -6.79% | 
COc1cccc(OC)c1C(=O)N1CCN(Cc2cccnc2)CC1 | 0.63% | 
O=S(=O)(NCC1CC1)c1ccc(F)c(Cl)c1 | 8.32% | 
Cc1cc(C(=O)COc2ccccc2[N+](=O)[O-])c(C)n1-c1cccc(S(=O)(=O)N2CCOCC2)c1 |  | 16.4 µM (active)
COc1ccc([C@H]2N[C@]3(CCCN(Cc4ccco4)C3=O)[C@H]3C(=O)N(C)C(=O)[C@@H]23)cc1 | -16.7% | 
O=C(CCS(=O)(=O)c1cc(Br)cc2c1N(C(=O)C1CC1)CC2)Nc1ccc(C(F)(F)F)cc1 | -13.6% | 

SMILES | activity change, negative = growth inhibition | Potency
Cc1c(C(C)CCCO)oc(=O)c2c1Oc1c(C)c(C(C)C[C@@H](C)O)oc(=O)c1C2 (some centres undefined) | 4.27% | 
O=C(O)CC(c1ccccc1F)N1Cc2ccccc2C1=O (centres undefined) | -6.62% | 
CCOC(=O)C1(Cc2cccc(OC)c2)CCCN(S(=O)(=O)c2cccnc2)C1 (centres undefined) | -5.29% | 
CCC(=O)Nc1ccc(-c2ccc(N3CCCCC3)nn2)cc1 | -27.5% | 
COc1ccc(N(CC(=O)Nc2cccc3ccccc23)S(C)(=O)=O)c(OC)c1 | -13.2% | 
O=C(NCCc1ccc(F)cc1)c1ccc2nccnc2c1 | -16.7% | 
O=S(=O)(c1ccc(F)cc1)N1CCN(Cc2ccccc2C(F)(F)F)CC1 | -16% | 
COc1ccc(C2Nc3ccccc3C(=O)N2c2ccc(F)cc2)cc1Cn1nnc2ccccc21 (centres undefined) | -12.8% | 
C=CCn1c(SCC(=O)NCC2CCCO2)nc2sc(C)c(C)c2c1=O (centres undefined) | -25.8% | 
CCOC(=O)Cn1c(O)c(N=NC(=O)CNC(=O)Cc2ccccc2)c2ccccc21 | -17.9% | 
O=C(NCc1ccccc1)C(c1ccco1)N(C(=O)c1csnn1)c1ccccc1F (centres undefined) | -13% | 
Cc1c(Br)ccc(NC(=O)COc2ccccc2C(N)=O)c1C | -28.1% | 
Cc1ccc(NC(=O)Nc2nnc(-c3ccncc3)s2)cc1 |  | 18.4 µM (active)
Cc1cccc(C)c1NC(=O)COC(=O)c1ccccc1O | -1.8% | 
O=C(O)Cn1c(Cc2ccccc2)nc2ccccc21 | 32.8% | 
Cc1ccc(-c2c3c(=O)n(C)c(=O)n(C)c3cn2-c2ccccc2O)cc1 | -1.44% | 
Cn1c(C(=O)N2CCC(C(N)=O)CC2)cc2c(=O)n(C)c3ccccc3c21 | -4.68% | 
CC(=O)Nc1cc(-c2ccccc2F)cn2c(-c3cccc(C(F)(F)F)c3)cnc12 | -101% | 
Cc1nnc(SCc2nc3ccccc3nc2C)s1 | -1.33% | 
CNc1nc(Nc2ccc(C)c(Cl)c2)nc(N)c1[N+](=O)[O-] | 0.15% | 
NC(=O)c1ccc(N2CCCC2)nc1 | 7.28% | 
Cc1ccc(CNC(=O)CSc2nnc3c(n2)[nH]c2ccc(F)cc23)cc1 | 9.5% | 
CCN(CC(=O)Nc1ccc(S(=O)(=O)N2CCCC2)cc1)CC(=O)Nc1cccc(OC)c1 | -0.0362% | 
N#C/C(C(=O)N1CCOCC1)=C1/SC(Cc2ccc(F)cc2)C(=O)N1c1ccccc1 (centres undefined) | 10.3% | 
CCOC(=O)c1c(-c2ccccc2)oc2ccc(OCC(=O)NN)cc12 | -3.23% | 
O=C1/C(=C\c2ccsc2)NC(=S)N1c1ccccc1 | -5.02% | 
